# Measurements taken from the antibiotic and cytotoxicity screens of Wong et al. (2023).
# The campaign covered roughly 39,000 compounds. About 1,500 (3.8%) were called active. What follows is part of a selection rich in actives, with near analogues and random picks from the rest.
# Tested on: HSkMC (human skeletal muscle cells)
# Experiment: cytotoxicity call (relative viability < 0.9)
# Settings: 10 µM
row,Structure (SMILES),cytotoxicity call
1,C[C@H](O)C#Cc1ccc2c(c1)O[C@H](CN(C)C(=O)CN(C)C)[C@H](C)CN([C@@H](C)CO)S2(=O)=O,inactive
2,CCS(=O)(=O)NCC[C@H]1CC[C@@H](NS(=O)(=O)c2ccccc2C)[C@@H](CO)O1,inactive
3,OCc1ccccc1-c1ccccc1,inactive
4,COc1ccc(NC(=O)Nc2ccc3c(c2)C(=O)N([C@@H](C)CO)C[C@H](C)[C@@H](CN(C)Cc2ccc(-c4ccccc4)cc2)O3)cc1,active
5,Cc1ccc(S(=O)(=O)N(C)C[C@H]2Oc3ccc(NC(=O)Nc4ccc(C(F)(F)F)cc4)cc3CC(=O)N([C@@H](C)CO)C[C@H]2C)cc1,active
6,C[C@@H]1CCCCO[C@H](CN(C)Cc2ccc(C(F)(F)F)cc2)[C@@H](C)CN([C@@H](C)CO)C(=O)c2cc(NS(=O)(=O)c3ccc(Cl)cc3)ccc2O1,active
7,COc1ccc(NC(=O)Nc2ccc3c(c2)C(=O)N([C@@H](C)CO)C[C@H](C)[C@@H](CN(C)C(=O)Nc2ccc(C(F)(F)F)cc2)OCCCC[C@H](C)O3)cc1,inactive
8,COc1ccc(CN(C)C[C@@H]2Oc3ccc(NS(=O)(=O)c4cn(C)cn4)cc3CC(=O)N([C@H](C)CO)C[C@H]2C)cc1,inactive
9,CC(C)C#Cc1cnc2c(c1)C(=O)N([C@@H](C)CO)C[C@H](C)[C@@H](CN(C)C(=O)c1ccc3c(c1)OCO3)O2,inactive
10,C[C@@H]1CN([C@H](C)CO)C(=O)c2cccc(NC(=O)Nc3ccc(C(F)(F)F)cc3)c2O[C@@H]1CN(C)Cc1ccc2c(c1)OCO2,inactive
11,C[C@@H]1CN([C@H](C)CO)C(=O)c2cc(NC(=O)Nc3ccc(F)cc3)ccc2O[C@@H]1CN(C)Cc1ccc(C(F)(F)F)cc1,inactive
12,C[C@@H]1CN([C@@H](C)CO)C(=O)c2cc(NC(=O)NC3CCCCC3)ccc2O[C@@H](C)CCCCO[C@@H]1CN(C)Cc1ccc(C(F)(F)F)cc1,inactive
13,Cc1noc(C)c1NC(=O)Nc1ccc2c(c1)C(=O)N([C@@H](C)CO)C[C@H](C)[C@H](CN(C)Cc1ccc(C(=O)O)cc1)OCCCC[C@@H](C)O2,inactive
14,C[C@H]1CN([C@@H](C)CO)C(=O)c2cccc(NC(=O)Nc3ccc(C(F)(F)F)cc3)c2O[C@H]1CN(C)Cc1ccccc1,inactive
15,C[C@H]1CN([C@@H](C)CO)C(=O)c2cc(NS(=O)(=O)c3ccc(Cl)cc3)ccc2O[C@H]1CN(C)Cc1ccc(Oc2ccccc2)cc1,active
16,C[C@@H]1CN([C@@H](C)CO)C(=O)c2cc(NC(=O)Nc3ccc(C(F)(F)F)cc3)ccc2O[C@H]1CN(C)Cc1ccncc1,inactive
17,CC(=O)O[C@H](C[C@H](O)C(C)(O)CCC=C(C)C)/C(C)=C/COC[C@@H](O)[C@@H](O)[C@@H](O)[C@@H](O)CO (stereo partly specified),inactive
18,COCC(=O)N1C[C@@H](C(=O)N2CCCO2)C[C@@H]2OCC[C@@H]21,inactive
19,CO[C@@H]1CN(C)C(=O)c2ccc(NS(C)(=O)=O)cc2OC[C@@H](C)N(S(=O)(=O)CC(F)(F)F)C[C@H]1C,inactive

row,Structure (SMILES),cytotoxicity call
1,Cn1nnc2c1[C@H](COCC1CC1)CN(C(=O)CS(C)(=O)=O)C2,inactive
2,CO[C@@H]1CN(C)C(=O)c2ccc(NC(=O)C3CC3)cc2OC[C@@H](C)N(C(=O)Cc2ccccn2)C[C@@H]1C,inactive
3,C[C@H](CO)N1C[C@H](C)[C@H](CN(C)Cc2ccc(Cl)c(Cl)c2)Oc2ccc(NC(=O)Cc3cn(C)c4ccccc34)cc2CC1=O,inactive
4,C[C@@H]1CCCCO[C@@H](CN(C)Cc2ccc(Cl)c(Cl)c2)[C@H](C)CN([C@H](C)CO)C(=O)c2cc(NC(=O)Nc3ccc4c(c3)OCO4)ccc2O1,inactive
5,C[C@@H]1CN([C@@H](C)CO)C(=O)c2cccc(NC(=O)Nc3ccc(F)cc3)c2O[C@@H]1CN(C)Cc1ccc(-c2ccccc2)cc1,active
6,COc1ccc(COCC23Oc4ccccc4[C@H]([C@H]2CO[Si](C)(C)C(C)(C)C)n2c(c4ccccc4c(-c4ccccc4)c2=O)N3C)cc1,active
7,C[C@@H]1CN([C@H](C)CO)C(=O)c2cccc(NC(=O)C3CCOCC3)c2O[C@@H]1CN(C)S(=O)(=O)c1cccs1,inactive
8,C[C@H](CO)N1C[C@H](C)[C@@H](CN(C)Cc2ccc(Oc3ccccc3)cc2)Oc2ccc(NC(=O)Nc3ccc(F)cc3)cc2C1=O,inactive
9,O=C(Nc1ccc(F)cc1)N[C@@H]1C[C@@H]2O[C@@H](CO)CC[C@@H]2O[C@@H]1CCc1ccc(-c2ccccc2)cc1,inactive
10,COc1ccc(CN(C)C[C@H]2OCCCC[C@H](C)Oc3ccc(NC(=O)Nc4ccc(C(F)(F)F)cc4)cc3C(=O)N([C@H](C)CO)C[C@@H]2C)cc1,active
11,C[C@H](CO)N1C[C@H](C)[C@@H](CN(C)CC2CCCCC2)OCCCC[C@H](C)Oc2ccc(NC(=O)Nc3cccc4ccccc34)cc2C1=O,inactive
12,C[C@@H]1CCCCO[C@@H](CN(C)S(=O)(=O)c2cccs2)[C@H](C)CN([C@@H](C)CO)C(=O)c2cc(NC(=O)Nc3cccc4ccccc34)ccc2O1,inactive
13,C[C@H](CO)N1C[C@H](C)[C@H](CN(C)C(=O)Nc2ccc(C(F)(F)F)cc2)Oc2c(NC(=O)Nc3ccc(C(F)(F)F)cc3)cccc2C1=O,active
14,COc1cccc(S(=O)(=O)N(C)C[C@@H]2OCc3cn(nn3)CCCC(=O)N([C@H](C)CO)C[C@@H]2C)c1,inactive
15,Cc1ccc(S(=O)(=O)N(C)C[C@@H]2Oc3c(NS(=O)(=O)c4ccccc4)cccc3C(=O)N([C@@H](C)CO)C[C@H]2C)cc1,inactive
16,COc1ccc(NC(=O)Nc2cccc3c2O[C@H](CN(C)Cc2ccc(Oc4ccccc4)cc2)[C@H](C)CN([C@H](C)CO)C3=O)cc1,inactive
17,C[C@H]1CN([C@@H](C)CO)C(=O)Cc2cc(NC(=O)Nc3cccc(C(F)(F)F)c3)ccc2O[C@H]1CN(C)S(=O)(=O)c1ccc(Oc2ccccc2)cc1,inactive
18,C[C@H](CO)N1C[C@H](C)[C@H](CN(C)S(=O)(=O)c2cccs2)Oc2c(NS(=O)(=O)c3ccccc3)cccc2C1=O,inactive
